From PubChem BioAssay
PTAP TSG101 blk – blocks PTAP/TSG101 interaction to inhibit HIV-1 budding. Fluorescence polarization, FITC-PTAP peptide / Tsg101 binding. Q99816. AID 493005. 340,000 tested, under 10 active. Potency, µM (doses to about 115 µM), inactives show top-dose activity change, negative = inhibition, hits mostly inhibitors; active = well fitted inhibition curve with a large enough effect in the main read-out, with a control signal flat, not every such curve was filed as active; inconclusive = small, poorly fitted or top-dose-only effect, or effect the other way, or a change in a side signal; inactive = no such curve, though single readings can be large or run the other way; note: % of control where 0% means no effect
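Tsg101 binding domain (10 uM final) was mixed with compound and a FITC-labeled PTAP peptide (50 nM final) in HEPES pH 7.5 buffer with NaCl, Tween 20, EDTA and TCEP; fluorescence polarization was read after 20 min at r.t.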
VDR inh – inhibitors of human vitamin D receptor; P11473; VDR-SRC2-3 peptide fluorescence polarization, 2 h; Potency, µM, without a hit: max response, negative = inhibition, hits mostly inhibitors; 400,000 tested, 0.93% active; AID 504847; note: % is set by controls: 0 for no effect and ±100 for the full control effect
Target sequence (P11473 whole entry, looked up): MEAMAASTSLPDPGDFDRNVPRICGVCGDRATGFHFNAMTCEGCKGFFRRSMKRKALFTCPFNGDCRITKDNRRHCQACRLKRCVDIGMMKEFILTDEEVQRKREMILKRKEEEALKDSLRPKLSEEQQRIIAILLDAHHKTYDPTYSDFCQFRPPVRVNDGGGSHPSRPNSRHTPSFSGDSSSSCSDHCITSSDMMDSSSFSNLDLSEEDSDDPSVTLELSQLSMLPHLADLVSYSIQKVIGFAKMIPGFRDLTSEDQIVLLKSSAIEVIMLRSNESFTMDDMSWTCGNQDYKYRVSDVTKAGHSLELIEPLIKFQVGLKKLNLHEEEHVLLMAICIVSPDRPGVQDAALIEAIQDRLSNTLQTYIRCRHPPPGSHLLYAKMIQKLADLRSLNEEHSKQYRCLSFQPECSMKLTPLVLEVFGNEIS
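Measured by FP: displacement of SRC2-3 coactivator peptide from VDR by library compounds, following a two-hour ambient incubation.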
PLK1 PBD inh – PLK1 (human) polo-box domain binding inhibition. P53350. Plk1 PBD binding of FITC phosphopeptide, fluorescence polarization. Potency, µM, for inactives: max response, negative = inhibition, actives largely listed as inhibitors. 360,000 tested, 2.8% active; note: series mostly up to about 57 µM; % is set by controls: 0 for no effect and ±100 for the full control effect; nearly all actives have a fitted effect of over 65% in size
USP1 inh – blocks the human USP1/UAF1 deubiquitinase complex. O94782. recombinant USP1/UAF1, Ub-Rhodamine cleavage fluorescence. Potency, µM (doses to about 57.1 µM), for the others: top-dose activity change, negative = inhibition, most hits filed as inhibitors. 390,000 tested, 0.23% active. AID 743255; note: % is set by controls: 0 for no effect and ±100 for the full control effect; nearly all actives have a fitted effect of over 60% in size
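High-throughput fluorogenic screen: 1nM USP1/UAF1 complex, Ub-Rho substrate 150nM final, 50mM HEPES pH 7.8 with 0.5mM EDTA, 0.1 mg/ml BSA, 1mM TCEP and 0.01% Tween-20.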
GCN5L2 inh – GCN5L2 (KAT2A) acetyltransferase inhibition; Q92830; 390,000 tested, 0.21% active; GCN5L2 HAT assay, ThioGlo1 CoA-SH fluorescence; AID 504327; Potency, µM (highest dose often 58.9 µM), for the others: at the top dose activity change, negative = inhibition, usual class: inhibitors; note: % is set by controls: 0 for no effect and ±100 for the full control effect
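GCN5L2 (20nM final) in 50mM HEPES, 0.1mM EDTA pH 7.5, 0.01% Tween-20 was preincubated 15 min at room temperature with compound, then given ThioGlo1 (50uM), H3(1-25) peptide (75uM) and acetyl-CoA (70uM); CoA-thiol fluorescence (Ex340/Em540) was read at 0 and 20 min.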
Numbers without * were called inactive; ? = inconclusive; nt = no result given; [ ] = dose if it differs, or a comment. The list is not random: actives were taken first. Their share in the collection is about 3%. Unless noted, calls come from the whole dose curve; as a rule, active = well fitted curve in the direction sought with a large enough effect; inconclusive = small, poorly fitted or top-dose-only effect, or another doubt; inactive = no such curve, though single readings can be large; an effect the other way counts as inactive or inconclusive. Potency is the fitted concentration of half-maximal effect.

SMILES	PTAP TSG101 blk	VDR inh	PLK1 PBD inh	USP1 inh	GCN5L2 inh
CC(C)CN(c1ccccc1)S(=O)(=O)c1nnc(NC(=O)C2CCCCC2)s1	nt	-9%	nt	10%	-2%
CCOC(=O)c1c(C)n(C)c2ccc(OC)c(NC(=O)CN3CCSCC3)c12	-6%	-16%	-6%	-6%	-6%
O=C(CN1C(=O)C2(SCC(=O)N2c2ccc(F)c(F)c2)c2ccccc21)Nc1cccc(Cl)c1 (stereo unspecified)	nt	5%	nt	-29%	4%
Cc1cc(C)n2nc(C(=O)NCc3ccccc3)cc2n1	-2%	?	21µM*	-10%	-3%
Cc1cccc2c3c([nH]c12)CCNC3	-6%	?	24µM*	-8%	-7%
CC1CC(=O)N(CC(=O)Nc2ccc(F)cc2F)c2ccccc2S1 (stereo unspecified)	nt	8%	nt	-24%	1%
CCc1cc(=O)oc2cc(OCC(=O)NCc3ccccn3)ccc12	-6%	?	27µM*	-22%	-19%
Cn1ncc2c(c(SCc3ccc(Cl)cc3Cl)nn2C)c1=O	-1%	?	12µM*	-16%	-13%
CN(C)c1nc(-c2cn(CCC#N)c3ccccc23)cs1	-10%	-19%	27µM*	-19%	-6%
CCOc1ccc(NC(=S)Nc2cc(-c3ccccc3)[nH]n2)cc1	-1%	-22%	-10%	-15%	?
COc1ccc(C(=O)/C=C/c2cccc(OCc3ccccc3)c2)cc1CSCC(=O)O	-9%	13µM*	21µM*	-24%	?
CCN(CC)C(=O)CSc1nnc(COc2ccc(OC)cc2)n1N	-1%	-1%	-8%	-18%	-4%
CCN(C(=O)COC(=O)/C=C/c1ccccc1)C1CCCCC1	-1%	14%	-2%	-17%	1%
COc1cc(C)c(NC(=O)C(=S)NCCc2ccccc2)cc1C	3%	?	12µM*	-15%	-3%
CCc1ccc(/C=C2/SC(=S)N(CCCC(=O)Nc3ccccc3C(=O)O)C2=O)cc1	2%	?	24µM*	-19%	0%
O=C(/C=C/c1ccccc1)c1ccccn1	-8%	40µM*	-14%	-4%	-3%
COC(=O)c1ccccc1NC1=C/C(=N\S(=O)(=O)c2cccs2)c2ccccc2C1=O	-6%	?	19µM*	4µM*	-11%
O=C(CSc1nc(-c2ccccc2)c2ccccc2n1)Nc1ccc(F)cc1	nt	7%	nt	-14%	1%
Cc1ccc(C)c(S(=O)(=O)N2CCN(C(=O)/C=C/c3ccco3)CC2)c1	-8%	89µM*	?	?	?
Cc1c(OC(C)C(=O)NCC(O)c2ccccc2)ccc2c3c(c(=O)oc12)CCC3 (stereo unspecified)	-2%	8%	-1%	-24%	2%
COCCNC(=O)C(c1ccc(C)o1)N(CCOC)C(=O)Cn1nnc2ccccc21 (stereo unspecified)	-3%	-25%	27µM*	-14%	-6%
CCOc1cc(/C=C2/C(=O)ON=C2C)ccc1O	7%	?	-4%	-17%	6%
CN(C)c1ccc(NC(=S)Nc2ccc3c(c2)c(=O)n(C)n3-c2ccc(C(C)(C)C)cc2)cc1	nt	nt	27µM*	nt	nt
COc1ccccc1N1CCN(CC2CN3C(=O)N(C)c4ccccc4C3=N2)CC1 (stereo unspecified)	nt	3%	nt	nt	22%
O=C(c1cc(=O)[nH]c2ccccc12)N1CCN(c2cccc(C(F)(F)F)c2)CC1	-4%	?	19µM*	-19%	-2%
SMILES	PTAP TSG101 blk	VDR inh	PLK1 PBD inh	USP1 inh	GCN5L2 inh
O=P(O)(O)OP(=O)(O)O	nt	-12%	nt	nt	-15%
CCOC(=O)c1c(C)sc(-c2c(-c3cc(C)ccc3C)[nH]c3c2c(=O)[nH]c(=O)n3C)c1O	nt	11%	nt	25µM*	-24%
[O-][N+](=Cc1ccccc1)c1ccc(Cl)cc1	-8%	?	21µM*	-1%	nt
COc1cccc(C(=O)NCCc2csc3nc(-c4ccccc4F)nn23)c1OC	nt	9%	nt	-4%	-8%
Cc1ccccc1-c1ccc2ncnc(N3CCOCC3)c2c1	nt	56µM*	nt	nt	-22%
O=C(NNC(=S)NC(=O)c1ccc(Br)cc1)c1cccc([N+](=O)[O-])c1	-7%	?	27µM*	-11%	-1%
COc1cccc(NC(=O)CN(C)C(=O)Cc2ccc3c(c2)CCC3)c1	0%	-7%	-26%	-7%	3%
Cc1cccc(NC(=O)CSc2c3c(nc4ccccc24)CCC3)n1	-4%	-5%	-1%	-19%	-1%
COC(=O)c1sc(NC(=O)c2cccc([N+](=O)[O-])c2)c(C(N)=O)c1C	-3%	-26%	27µM*	-20%	1%
CCSc1ncc(Cl)c(C(=O)N(Cc2ccc(C(C)(C)C)cc2)C2CCS(=O)(=O)C2)n1 (stereo unspecified)	nt	-1%	nt	?	-9%
CCCC(=O)N(C1CC(C)C(C#N)(C#N)C1(C#N)C#N)N(C)C (stereo unspecified)	7%	8.9µM*	6µM*	2%	-13%
CCCc1ccc(OC(C)C(=O)Nc2sc3c(c2C(=O)OC)CCCCC3)cc1 (stereo unspecified)	nt	89µM*	nt	?	-6%
COc1ccccc1-c1nc(NC2CC2)c2ccccc2n1	nt	-25%	nt	nt	-7%
Cc1c(-c2ccccc2)sc(N)c1C(=O)N1CCOCC1	0%	-4%	24µM*	5%	-1%
Cc1occc1-c1nnc(SCC(=O)c2c[nH]c3ccccc23)n1C	-7%	-22%	24µM*	-21%	-7%
Cc1cc(C(=O)NCc2ccccc2Cl)n(-c2ccccc2)n1	-2%	-19%	27µM*	-19%	-27%
O=C(CCC(=O)N1CCN(c2ccccc2F)CC1)c1ccc(F)cc1	0%	-11%	-1%	-5%	-16%
Cc1ccc(NC(=O)Cc2nn(C)c(=O)c3ccccc23)cc1F	1%	?	3µM*	-2%	21%
CCN(CC)c1ccc(NC(=O)CCS(=O)(=O)c2ccc(Br)cc2)c(C)c1	-1%	7%	27µM*	-18%	-1%
Oc1ccc(C(=S)N2CCCCC2)cc1	2%	-13%	19µM*	-8%	1%[0.501 µM]
O=C(Oc1ccc(Br)cc1C(=S)N1CCOCC1)c1ccc([N+](=O)[O-])cc1[N+](=O)[O-]	1%	?	6µM*	-17%	-6%
COC(=O)N1C(=O)[C@](CC(C)C)(c2ccccc2)N1C(=O)OC	0%	79µM*	13µM*	?	0%
COC(=O)CN1C(=O)CSc2ccc(S(=O)(=O)Nc3ccc(C(C)=O)cc3)cc21	nt	4%	nt	8%	1%
Nc1c(C(=O)NCc2cccnc2)sc(=S)n1-c1ccccc1	-1%	?	17µM*	-7%	-27%
